From PubChem BioAssay (Tox21) come the findings set out here.

Assay [1] is described as follows: A CellTox Green Cytotoxicity Assay to monitor cytotoxicity in HepG2 cells - 8 hour (AID 1224890). Further: nearly all actives have a fitted effect of over 45% in size. In short, it runs like this:
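Continuous culture of HepG2 cells with a membrane-impermeant DNA dye; rising fluorescence marks dead cells. Compound exposure lasted up to 40 h at 37 C, with reads every 8 h from 0 h.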

The nature of assay [2]: qHTS assay to identify small molecule antagonists of the estrogen receptor alpha (ER-alpha) signaling pathway using the BG1 cell line in the presence of 0.1 nM 17-beta-estradiol - cell viability counter screen (AID 1259241). Further: nearly all actives have a fitted effect of over 40% in size. The essentials: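 In this screen, hormone-deprived VM7Luc4E2 cells were seeded at 4,000 per well, dosed with compound and 0.1 nM estradiol final, and incubated 22 hr at 37C and 5% CO2; fluorogenic live-cell protease signal reported viability.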
(In general: In qHTS, concentration-response curves come from the screen itself.)

A short description of assay [3]: qHTS assay to identify small molecule antagonists of the androgen receptor (AR) signaling pathway using the MDA cell line in the presence of 0.5 nM R1881 - cell viability counter screen (AID 1259242). Further: nearly all actives have a fitted effect of over 45% in size. In short, it runs like this: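 Fluorescence from CellTiter-Fluor, which reports protease activity of live cells, was read 30 min after reagent addition to MDA-kb2 cells that had been incubated 16 hr with compound and 0.5 nM R1881.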

Assay [4] has as its target Estrogen receptor (Homo sapiens) (UniProt P03372). Description: qHTS assay to identify small molecule antagonists of the estrogen receptor alpha (ER-alpha) signaling pathway using the BG1 cell line in the presence of 0.1 nM 17-beta-estradiol (AID 1259244). Further: nearly all actives have a fitted effect of over 50% in size. The essentials: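 Quantitative high-throughput screen in VM7Luc4E2 cells: compound plus 0.1 nM E2 (final), 22 h, 37C, 5% CO2; ONE-Glo added, 30 min room temperature, luminescence measured.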

The nature of assay [5]: qHTS assay to identify small molecule HDAC inhibitors (AID 1259364). Further: nearly all actives have a fitted effect of over 45% in size. Further: potency means the concentration at half of the fitted maximal effect. The essentials:
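Endogenous HDAC class I/II activity was measured in wild-type HCT-116 cells by HDAC-Glo luminescence after 2 h compound treatment.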

Assay [6] in a line: qHTS assay to identify small molecule HDAC inhibitors - cell viability counter screen (AID 1259365). Further: series mostly up to about 92 µM; nearly all actives have a fitted effect of over 50% in size. The essentials:
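Measured quantity is CellTiter-Glo luminescence from wild-type HCT-116 cells after compound incubation of 2hr at 37C, 5% CO2; reagent developed 30min at room temperature.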

Assay [7] is described as follows: qHTS assay to identify small molecule antagonists of the sonic hedgehog signaling (Shh) pathway - cell viability counter screen (AID 1259367). Further: nearly all actives have a fitted effect of over 55% in size. The essentials:
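After a 4 hr settling period, 3T3 Gli1-Luc cells were treated with DMSO-dissolved chemicals and conditioned medium, kept 24 hr at 37C in 5% CO2, and assayed for viability by CellTiter-Fluor fluorescence following 1 hr reagent incubation.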

Assay [8] is described as follows: qHTS assay to identify small molecule agonists of the sonic hedgehog signaling (Shh) pathway (AID 1259368; calls by dose curve;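 further: NIH/3T3-derived 3T3Gli1-Luc cells carrying a stable Gli1-driven firefly luciferase reporter; series mostly up to about 92 µM; nearly all actives have a fitted effect of over 15% in size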). In short, it runs like this:
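Luminescent signal was taken as a measure of Gli1-controlled luciferase expression in stably transfected NIH/3T3-derived cells that had been treated for 24 hr with compounds delivered in DMSO.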

The nature of assay [9]: qHTS assay to identify small molecule antagonists of the sonic hedgehog signaling (Shh) pathway (AID 1259369; calls by dose curve; further: nearly all actives have a fitted effect of over 45% in size). The essentials:
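Screening used 3T3Gli1-Luc cells at 2,000 per well, compounds delivered in DMSO, and conditioned medium as agonist stimulus; plates incubated 24hr at 37 C and 5% CO2 before a 30min luciferase step.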

The target of assay [10] is Estrogen receptor beta (Homo sapiens) (UniProt Q92731). Briefly: qHTS assay to identify small molecule antagonists of the estrogen receptor beta (ER-beta) signaling pathway (AID 1259378; active means well fitted inhibition curve with a large enough effect in the signal ratio in the repeat runs, not every such curve was filed as active; the % refers to the signal ratio). In short, it runs like this:
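ER-beta-UAS-bla HEK293T (GripTite) cells in 2% charcoal-stripped FBS medium were preincubated 6 hr at 37C, dosed with compound, then stimulated with 1 nM E2 (final) for 16 hr; beta-lactamase reporter read by B/G FRET fluorescence after 2 hr substrate loading.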

Assay [11] is described as follows: qHTS assay to identify small molecule agonists of the androgen receptor (AR) signaling pathway in the presence of an antagonist - cell viability counter screen (AID 1259379). Further: nearly all actives have a fitted effect of over 25% in size. Further: potency means the concentration at half of the fitted maximal effect. The essentials: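 In MDA-kb2 cells (human breast carcinoma, MMTV-luciferase), compounds at 15 concentrations plus 3.0uM nilutamide; 16 hr, 37C, 0% CO2; CellTiter-Fluor fluorescence read for viability.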

The nature of assay [12]: qHTS assay to identify small molecule agonists of the estrogen receptor beta (ER-beta) signaling pathway - cell viability counter screen (AID 1259380). Further: nearly all actives have a fitted effect of over 30% in size. The essentials: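 Viability of ER-beta-UAS-bla HEK293T cells was determined by CellTiter-Glo luminescence following 16 hr treatment with test compounds at 37C.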
A short description of assay [13]: qHTS assay to identify small molecule antagonists of the estrogen receptor beta (ER-beta) signaling pathway - cell viability counter screen (AID 1259382). Further: series mostly up to about 92 µM; nearly all actives have a fitted effect of over 55% in size. In short, it runs like this:
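Tox21 10K library tested in qHTS format on ER-beta-bla HEK293T cells stimulated with 1nM E2; 16 hr treatment at 37C. Same-well CellTiter-Glo luminescence served as the cell viability measure.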

Assay [14] addresses Estrogen receptor (Homo sapiens) (UniProt P03372). Briefly: qHTS assay to identify small molecule agonists of the estrogen receptor alpha (ER-alpha) signaling pathway in the presence of an antagonist (AID 1259383; calls by dose curve; further: top concentration of the series differs between compounds; nearly all actives have a fitted effect of over 15% in size). The essentials: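 In VM7Luc4E2 cells, 4,000 per well, compounds at 15 concentrations were co-incubated 22hr at 37C with 10.0nM final ICI-182,780. Luminescence from the stably transfected 4×ERE-luciferase reporter was recorded 30min after ONE-Glo addition.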

A short description of assay [15]: qHTS assay to identify small molecule agonists of the sonic hedgehog signaling (Shh) pathway - cell viability counter screen (AID 1259366). Further: nearly all actives have a fitted effect of over 50% in size. The essentials: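 In quantitative high-throughput format, 3T3 Gli1-Luc cells were exposed to compounds for 24hr and multiplexed for viability using CellTiter-Fluor, incubated 1hr at 37C before the fluorescence read.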
A short description of assay [16]: qHTS assay to identify small molecule agonists or antagonists of the thyroid stimulating hormone receptor (TSHR) signaling pathway - wild type cell line counter screen (AID 1259384; calls by dose curve). In short, it runs like this:
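Wild-type HEK293 cells were plated 18 h at 37 C/5% CO2, pin-dosed with compound plus Ro20-1724 medium, held 30 min at room temperature, then given cAMP-d2 and anti-cAMP-cryptate; fluorescence was read after 1 h. Fifteen concentrations, triplicate.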

Assay [17] deals with Androgen receptor (Homo sapiens) (UniProt P10275). Description: qHTS assay to identify small molecule agonists of the androgen receptor (AR) signaling pathway in the presence of an antagonist (AID 1259381; calls by dose curve; further: nearly all actives have a fitted effect of over 15% in size). In short, it runs like this: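 Here, 15-concentration compound series were pin-transferred onto MDA-kb2 MMTV-luciferase cells already dosed with nilutamide (3.0uM final). After 16hr at 37C, ONE-Glo was added and luminescence read 30min later at room temperature.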
Chain of Androgen receptor (Homo sapiens) (P10275 whole entry, looked up): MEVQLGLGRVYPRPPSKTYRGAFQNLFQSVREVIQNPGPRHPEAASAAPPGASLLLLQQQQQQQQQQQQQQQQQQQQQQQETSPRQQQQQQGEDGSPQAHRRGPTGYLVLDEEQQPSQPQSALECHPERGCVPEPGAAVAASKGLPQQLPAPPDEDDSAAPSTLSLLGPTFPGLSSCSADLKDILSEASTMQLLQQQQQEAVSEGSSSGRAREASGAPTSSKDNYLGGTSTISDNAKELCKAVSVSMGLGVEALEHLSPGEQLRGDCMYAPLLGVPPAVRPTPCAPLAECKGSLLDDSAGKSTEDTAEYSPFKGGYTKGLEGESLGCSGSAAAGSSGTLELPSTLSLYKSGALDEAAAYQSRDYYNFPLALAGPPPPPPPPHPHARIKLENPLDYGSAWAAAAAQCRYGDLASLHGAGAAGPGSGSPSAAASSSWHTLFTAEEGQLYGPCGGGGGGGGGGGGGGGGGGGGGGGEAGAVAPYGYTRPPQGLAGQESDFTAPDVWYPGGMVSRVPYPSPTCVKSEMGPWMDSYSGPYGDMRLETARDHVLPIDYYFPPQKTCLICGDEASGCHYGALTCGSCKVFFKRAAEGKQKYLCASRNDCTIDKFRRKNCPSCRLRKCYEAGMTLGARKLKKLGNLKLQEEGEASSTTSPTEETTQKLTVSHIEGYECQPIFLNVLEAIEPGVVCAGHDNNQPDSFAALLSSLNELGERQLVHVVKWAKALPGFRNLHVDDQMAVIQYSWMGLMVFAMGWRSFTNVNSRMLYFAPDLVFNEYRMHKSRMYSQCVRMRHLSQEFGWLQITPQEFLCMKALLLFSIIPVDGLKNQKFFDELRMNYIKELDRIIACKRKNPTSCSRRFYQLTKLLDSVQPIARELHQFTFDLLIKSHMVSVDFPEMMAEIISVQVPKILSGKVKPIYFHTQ

The nature of assay [18]: qHTS assay to identify small molecule phospholipidosis (PLD) inducers (AID 1259344; active means well fitted curve in the direction sought with a large enough effect; an effect the other way counts as inactive or inconclusive). The essentials: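 HepG2 cells grown on collagen I take up LipidTOX Red while exposed to compound for 24 h; after fixation they are imaged at 20x and pit metrics are extracted.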
Assay [19] concerns the target Estrogen receptor beta (Homo sapiens) (UniProt Q92731). Description: qHTS assay to identify small molecule agonists of the estrogen receptor beta (ER-beta) signaling pathway (AID 1259377; active means well fitted activation curve with a large enough effect in the signal ratio in the repeat runs, not every such curve was filed as active; the % refers to the signal ratio). In short, it runs like this:
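Reporter cells (HEK293T, ER-beta-UAS-bla) receive compounds or DMSO after a 6 hr pre-incubation. They then incubate 16 hr at 37C/5% CO2, and fluorescence from LiveBLAzer B/G substrate is measured after 2 hours at room temperature.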

Structures are written as SMILES. Unmarked numbers belong to inactive results. Results filed as inconclusive are left out. Activity calls are given as the source filed them. Unless noted, the call rests on the fitted dose curve; in most records, active means well fitted curve in the direction sought with a large enough effect in the repeat runs; inconclusive means weak or mixed curves; inactive means no such curve, though single readings can be large; an effect the other way counts as inactive or inconclusive.

Chain of Estrogen receptor (Homo sapiens) (P03372 whole entry, looked up): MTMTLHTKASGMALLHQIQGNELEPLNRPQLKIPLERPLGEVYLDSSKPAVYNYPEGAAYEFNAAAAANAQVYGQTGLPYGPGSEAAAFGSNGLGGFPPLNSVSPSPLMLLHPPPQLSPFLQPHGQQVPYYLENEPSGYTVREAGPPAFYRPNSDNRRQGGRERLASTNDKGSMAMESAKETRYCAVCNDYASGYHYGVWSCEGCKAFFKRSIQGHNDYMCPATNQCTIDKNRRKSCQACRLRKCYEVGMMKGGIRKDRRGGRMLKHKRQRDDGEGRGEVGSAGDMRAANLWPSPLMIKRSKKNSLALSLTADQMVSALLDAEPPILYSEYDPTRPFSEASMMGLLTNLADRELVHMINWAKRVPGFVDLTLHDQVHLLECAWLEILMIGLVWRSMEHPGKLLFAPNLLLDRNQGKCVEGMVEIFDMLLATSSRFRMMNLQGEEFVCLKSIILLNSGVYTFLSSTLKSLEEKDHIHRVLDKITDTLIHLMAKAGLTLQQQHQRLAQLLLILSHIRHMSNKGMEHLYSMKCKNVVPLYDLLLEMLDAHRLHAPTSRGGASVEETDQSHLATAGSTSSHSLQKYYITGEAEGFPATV
Chain of Estrogen receptor beta (Homo sapiens) (Q92731 whole entry, looked up): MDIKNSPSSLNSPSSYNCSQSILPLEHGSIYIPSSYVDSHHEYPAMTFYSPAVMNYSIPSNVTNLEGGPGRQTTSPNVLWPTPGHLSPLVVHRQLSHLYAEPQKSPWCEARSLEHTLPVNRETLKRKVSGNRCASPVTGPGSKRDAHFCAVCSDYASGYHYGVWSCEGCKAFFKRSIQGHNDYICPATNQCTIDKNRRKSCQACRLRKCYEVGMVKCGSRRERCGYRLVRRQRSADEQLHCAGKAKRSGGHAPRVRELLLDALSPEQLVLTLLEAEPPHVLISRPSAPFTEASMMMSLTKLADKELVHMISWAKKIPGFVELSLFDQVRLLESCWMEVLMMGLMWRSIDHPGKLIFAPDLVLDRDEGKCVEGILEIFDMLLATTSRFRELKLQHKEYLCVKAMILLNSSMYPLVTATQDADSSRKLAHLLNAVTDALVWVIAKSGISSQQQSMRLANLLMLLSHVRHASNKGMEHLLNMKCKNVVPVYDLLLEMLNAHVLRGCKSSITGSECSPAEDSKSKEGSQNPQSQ

Regarding `CCOC(=O)C(C)O` (stereo not drawn), the Potency result in assay [1], in assay [2], in assay [3], in assay [4], in assay [5] and in [6] was “inactive” in each case. Besides, the Potency entry in assay [7], in assay [8], in [9], in [10], in [11] and in assay [12] was “inactive” each time. Besides, the Potency entry in assay [13] and in [14] was “inactive” each time.

For `COC(=O)c1sccc1S(N)(=O)=O`, the Potency entry in assay [1], in assay [2], in [3], in assay [4], in [5] and in assay [6] was “inactive” in each case. The Potency entry in assay [15], in assay [7], in assay [8], in assay [9], in [11] and in [12] was “inactive” each time. The Potency entry in [13] and in assay [14] was “inactive” throughout.

As for `CCCCCCCCCCCCCCCC(=O)OCC`, the Potency result in [1], in assay [2], in assay [3], in assay [4], in assay [5] and in [6] was “inactive” each time. Also, the Potency result in [7], in assay [8], in assay [9], in [11], in assay [12] and in [13] was “inactive” throughout. Moreover, the Potency result in assay [14] and in [16] was “inactive” throughout.

Take `CC(C)CC(O)CC(C)C`: the Potency result in assay [1], in assay [2], in assay [3], in [4], in assay [5] and in assay [6] was “inactive” throughout. Besides, the Potency entry in [7], in assay [8], in assay [9], in assay [11], in assay [12] and in assay [13] was “inactive” in each case. The Potency entry in assay [14] and in [16] was “inactive” each time.

As for `CCOC(=O)N1CCC(Nc2ccc(Cl)cc2N)CC1`, in [17], the Potency result is “inactive”.

With `CC1C(C)(C)C2=C(C(=O)CCC2)C1(C)C` (stereo not drawn), the Potency entry in [1], in [2], in [4], in assay [5], in assay [6] and in [15] was “inactive” each time. In addition, the Potency entry in [7], in assay [8], in [11], in assay [12], in assay [13] and in [14] was “inactive” each time. Moreover, the Potency entry in assay [16] is “inactive”.

As to `Nc1ccc(N=Nc2ccc(N)cc2)cc1`, the Potency result in assay [1], in assay [3], in assay [4], in assay [6], in assay [8] and in [14] was “inactive” each time. Moreover, the results for the Potency in assay [5] and in assay [11] were 12.2 µM (active) and 27.3 µM (active), respectively.

Regarding `CC(O)Cn1cnc2c1c(=O)n(C)c(=O)n2C` (stereo not drawn), the Potency entry in [1], in [2], in [18], in assay [5], in [6] and in [15] was “inactive” each time. Also, the Potency entry in assay [7], in assay [8], in [9], in assay [19], in [10] and in assay [11] was “inactive” in each case. In addition, the Potency entry in assay [12] and in [13] was “inactive” throughout.

`Cc1cc([N+](=O)[O-])ccc1N`: the Potency entry in assay [1], in assay [4], in [6], in assay [8], in [9] and in [10] was “inactive” each time. For the same molecule, the Potency result in assay [12], in [13], in [14] and in assay [16] was “inactive” in each case. Moreover, the Potency in assay [11] was 53.8 µM (active).
